{"source": "the supplement of paper PMC8728848", "test_in_all_cases": "glycan array binding signal (z-score within array); higher = stronger binding", "conditions_in_all_cases": "glycan notation: IUPAC condensed, linker removed", "key": {"[1]": {"biological_target": "Fuc(a1-2)Gal(b1-3)GlcNAc6S", "method_in_brief": "(§1)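 Columns mapping to the same glycan were averaged after glycan names were converted to IUPAC-condensed notation. The data come from 3228 arrays in the Consortium for Functional Glycomics database, limited to those with an available protein sequence. Binding is reported as a within-array Z-score averaged across arrays of one protein sequence and across linkers.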"}, "[2]": {"biological_target": "Fuc(a1-2)Gal(b1-3)[Fuc(a1-4)]GlcNAc(b1-2)Man(a1-3)[Fuc(a1-2)Gal(b1-3)[Fuc(a1-4)]GlcNAc(b1-2)Man(a1-3)]Man(b1-4)GlcNAc(b1-4)GlcNAc", "method_in_brief": "as §1"}, "[3]": {"biological_target": "Fuc(a1-2)Gal(b1-4)[Fuc(a1-3)]GlcNAc(b1-3)GalNAc", "method_in_brief": "as §1"}, "[4]": {"biological_target": "Fuc(a1-2)[Gal(a1-3)]Gal(b1-3)GlcNAc(b1-2)Man(a1-3)[Fuc(a1-2)[Gal(a1-3)]Gal(b1-3)GlcNAc(b1-2)Man(a1-6)]Man(b1-4)GlcNAc(b1-4)[Fuc(a1-6)]GlcNAc", "method_in_brief": "as §1"}, "[5]": {"biological_target": "Fuc(a1-2)[Gal(a1-3)]Gal(b1-4)GlcNAc", "method_in_brief": "as §1"}, "[6]": {"biological_target": "Fuc(a1-2)[GalNAc(a1-3)]Gal(b1-3)GlcNAc(b1-2)Man(a1-3)[Fuc(a1-2)[GalNAc(a1-3)]Gal(b1-3)GlcNAc(b1-2)Man(a1-6)]Man(b1-4)GlcNAc(b1-4)[Fuc(a1-6)]GlcNAc", "method_in_brief": "as §1"}, "[7]": {"biological_target": "Fuc(a1-2)[GalNAc(a1-3)]Gal(b1-4)GlcNAc(b1-2)Man(a1-3)[Fuc(a1-2)[GalNAc(a1-3)]Gal(b1-4)GlcNAc(b1-2)Man(a1-6)]Man(b1-4)GlcNAc(b1-4)GlcNAc", "method_in_brief": "as §1"}, "[8]": {"biological_target": "Fuc(a1-2)[GalNAc(a1-3)]Gal(b1-4)[Fuc(a1-3)]GlcNAc", "method_in_brief": "as §1"}, "[9]": {"biological_target": "Fuc(a1-3)[Gal(b1-4)]GlcNAc(b1-2)Man", "method_in_brief": "as §1"}, "[10]": {"biological_target": "Fuc(a1-3)[Gal(b1-4)]GlcNAc(b1-6)[Gal(b1-3)GlcNAc(b1-3)]Gal(b1-4)Glc", "method_in_brief": "as §1"}, "[11]": {"biological_target": "Gal(a1-3)Gal(b1-3)GlcNAc(b1-2)Man(a1-3)[Gal(a1-3)Gal(b1-3)GlcNAc(b1-2)Man(a1-6)]Man(b1-4)GlcNAc(b1-4)GlcNAc", "method_in_brief": "as §1"}, "[12]": {"biological_target": "Gal(b1-3)GlcNAc(b1-2)Man(a1-3)[Gal(b1-3)GlcNAc(b1-2)Man(a1-6)]Man(b1-4)GlcNAc(b1-4)[Fuc(a1-6)]GlcNAc", "method_in_brief": "as §1"}, "[13]": {"biological_target": "Gal(b1-3)GlcNAc(b1-3)Gal(b1-4)GlcNAc(b1-2)Man(a1-3)[Gal(b1-3)GlcNAc(b1-3)Gal(b1-4)GlcNAc(b1-2)Man(a1-6)]Man(b1-4)GlcNAc(b1-4)GlcNAc", "method_in_brief": "as §1"}, "[14]": {"biological_target": "Gal(b1-3)GlcNAc(b1-6)[Gal(b1-3)]GalNAc", "method_in_brief": "as §1"}, "[15]": {"biological_target": "Gal(b1-3)[Neu5Ac(a2-6)]GalNAc", "method_in_brief": "as §1"}, "Gal(b1-4)Glc6S": {"biological_target": "Gal(b1-4)Glc6S", "method_in_brief": "as §1"}, "[16]": {"biological_target": "Gal(b1-4)GlcNAc(b1-2)[Gal(b1-4)GlcNAc(b1-4)]Man(a1-3)[Gal(b1-4)GlcNAc(b1-2)[Gal(b1-4)GlcNAc(b1-6)]Man(a1-6)]Man(b1-4)GlcNAc(b1-4)GlcNAc", "method_in_brief": "as §1"}, "[17]": {"biological_target": "Gal(b1-4)GlcNAc(b1-2)[Gal(b1-4)GlcNAc(b1-6)]Man(a1-6)[Gal(b1-4)GlcNAc(b1-2)Man(a1-3)]Man(b1-4)GlcNAc(b1-4)[Fuc(a1-6)]GlcNAc", "method_in_brief": "as §1"}, "[18]": {"biological_target": "Gal(b1-4)GlcNAc(b1-3)Gal(b1-4)GlcNAc(b1-2)Man(a1-3)[Gal(b1-4)GlcNAc(b1-3)Gal(b1-4)GlcNAc(b1-2)Man(a1-6)]Man(b1-4)GlcNAc(b1-4)GlcNAc", "method_in_brief": "as §1"}, "[19]": {"biological_target": "Gal(b1-4)GlcNAc(b1-3)Gal(b1-4)GlcNAc(b1-3)Gal(b1-4)GlcNAc(b1-2)Man(a1-3)[Gal(b1-4)GlcNAc(b1-3)Gal(b1-4)GlcNAc(b1-3)Gal(b1-4)GlcNAc(b1-2)Man(a1-6)]Man(b1-4)GlcNAc(b1-4)GlcNAc", "method_in_brief": "as §1"}, "[20]": {"biological_target": "Gal(b1-4)GlcNAc(b1-3)Gal(b1-4)GlcNAc(b1-3)Gal(b1-4)GlcNAc(b1-2)Man(a1-3)[Gal(b1-4)GlcNAc(b1-3)Gal(b1-4)GlcNAc(b1-3)Gal(b1-4)GlcNAc(b1-2)Man(a1-6)]Man(b1-4)GlcNAc(b1-4)[Fuc(a1-6)]GlcNAc", "method_in_brief": "as §1"}, "[21]": {"biological_target": "Gal(b1-4)GlcNAc(b1-3)Gal(b1-4)GlcNAc(b1-3)Gal(b1-4)GlcNAc(b1-3)Gal(b1-4)GlcNAc(b1-2)Man(a1-3)[Gal(b1-4)GlcNAc(b1-3)Gal(b1-4)GlcNAc(b1-3)Gal(b1-4)GlcNAc(b1-3)Gal(b1-4)GlcNAc(b1-2)Man(a1-6)]Man(b1-4)GlcNAc(b1-4)[Fuc(a1-6)]GlcNAc", "method_in_brief": "as §1"}, "[22]": {"biological_target": "Gal(b1-4)GlcNAc(b1-3)Gal(b1-4)GlcNAc(b1-3)Gal(b1-4)GlcNAc(b1-3)Gal(b1-4)GlcNAc(b1-3)Gal(b1-4)GlcNAc(b1-2)Man(a1-3)[Gal(b1-4)GlcNAc(b1-3)Gal(b1-4)GlcNAc(b1-3)Gal(b1-4)GlcNAc(b1-3)Gal(b1-4)GlcNAc(b1-3)Gal(b1-4)GlcNAc(b1-2)Man(a1-6)]Man(b1-4)GlcNAc(b1-4)[Fuc(a1-6)]GlcNAc", "method_in_brief": "as §1"}, "[23]": {"biological_target": "Gal(b1-4)GlcNAc(b1-3)Gal(b1-4)GlcNAc(b1-3)[Gal(b1-4)GlcNAc(b1-3)Gal(b1-4)GlcNAc(b1-6)]GalNAc", "method_in_brief": "as §1"}}, "note": "This excerpt belongs to a sample that is enriched for the strongest signals.", "data": [{"binder": "rCnSL-proB (Clitocybe nebularis) (protein) PTFSPIFALLAFLPFGTLASLLPQTQLVFRINPNLPGPNDVFVGYRGTNNVVGAIYERDGIKDTPMNNGADAELGPGSYITDDLFTAQIFASGSAGNNPGTTATVCKIYADGVQWRGAPKGYLPVLYFGNGQAAEQTRQTYLQGLDIPGTAIRFANLAKTPNQGPTAPRQMVVPSGGLQTLLKASCFPANHAALPQVLSYFNVRAALPPGWNIRTGPEFPNWTN", "values": [{"measurement": "glycan array binding signal (z-score)", "setting": "[1]", "value": -0.282}, {"measurement": "glycan array binding signal (z-score)", "setting": "[2]", "value": 3.69}, {"measurement": "glycan array binding signal (z-score)", "setting": "[3]", "value": 0.251}, {"measurement": "glycan array binding signal (z-score)", "setting": "[4]", "value": 0.259}, {"measurement": "glycan array binding signal (z-score)", "setting": "[5]", "value": -0.77}, {"measurement": "glycan array binding signal (z-score)", "setting": "[6]", "value": 3.9}, {"measurement": "glycan array binding signal (z-score)", "setting": "[7]", "value": -0.08}, {"measurement": "glycan array binding signal (z-score)", "setting": "[8]", "value": -0.654}, {"measurement": "glycan array binding signal (z-score)", "setting": "[9]", "value": -0.565}, {"measurement": "glycan array binding signal (z-score)", "setting": "[10]", "value": -0.826}, {"measurement": "glycan array binding signal (z-score)", "setting": "[11]", "value": -0.093}, {"measurement": "glycan array binding signal (z-score)", "setting": "[12]", "value": -0.42}, {"measurement": "glycan array binding signal (z-score)", "setting": "[13]", "value": 3.58}, {"measurement": "glycan array binding signal (z-score)", "setting": "[14]", "value": -0.511}, {"measurement": "glycan array binding signal (z-score)", "setting": "[15]", "value": 0.089}, {"measurement": "glycan array binding signal (z-score)", "setting": "Gal(b1-4)Glc6S", "value": -0.06}, {"measurement": "glycan array binding signal (z-score)", "setting": "[16]", "value": 3.51}, {"measurement": "glycan array binding signal (z-score)", "setting": "[17]", "value": 4.49}, {"measurement": "glycan array binding signal (z-score)", "setting": "[18]", "value": 6.35}, {"measurement": "glycan array binding signal (z-score)", "setting": "[19]", "value": 4.18}, {"measurement": "glycan array binding signal (z-score)", "setting": "[20]", "value": 1.76}, {"measurement": "glycan array binding signal (z-score)", "setting": "[21]", "value": 2.28}, {"measurement": "glycan array binding signal (z-score)", "setting": "[22]", "value": 0.375}, {"measurement": "glycan array binding signal (z-score)", "setting": "[23]", "value": 4.08}]}]}
